Shown are actives, neighbours in structure and some others; about 14% of the full set was active somewhere.
USP30 block: blocks human USP30 ubiquitin-rhodamine cleavage | AID 1645860 | actives 5.3% (n = 47,000) | purified USP30, Ub-rhodamine cleavage fluorescence | Q70CQ3 | inhibition, % at 25 µM
USP17 inh: inhibitors of human USP17 deubiquitinase. A8MUK1. purified USP17, Ub-rhodamine cleavage fluorescence, 3 h. inhibition, % at 50 µM. actives 6.5% (n = 47,000)
Target sequence (A8MUK1 whole entry, looked up): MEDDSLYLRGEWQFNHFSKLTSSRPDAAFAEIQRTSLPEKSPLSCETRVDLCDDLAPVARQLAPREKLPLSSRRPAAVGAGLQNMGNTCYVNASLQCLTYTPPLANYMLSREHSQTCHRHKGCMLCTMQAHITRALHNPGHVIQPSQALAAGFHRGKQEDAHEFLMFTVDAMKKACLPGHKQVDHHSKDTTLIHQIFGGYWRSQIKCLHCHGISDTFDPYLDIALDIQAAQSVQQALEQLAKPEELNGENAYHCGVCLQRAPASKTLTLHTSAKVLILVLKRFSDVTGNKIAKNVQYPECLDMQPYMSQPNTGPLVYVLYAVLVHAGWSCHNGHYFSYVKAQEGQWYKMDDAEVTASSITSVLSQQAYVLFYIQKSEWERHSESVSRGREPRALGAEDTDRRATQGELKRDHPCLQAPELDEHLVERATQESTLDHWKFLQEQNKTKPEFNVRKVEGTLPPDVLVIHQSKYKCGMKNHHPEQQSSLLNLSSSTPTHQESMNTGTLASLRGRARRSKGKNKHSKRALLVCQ
USP8 inh: inhibitors of human USP8 deubiquitinase. purified USP8, Ub-rhodamine cleavage fluorescence, 30 min. inhibition, % at 20 µM. actives 4.2% (n = 47,000)
USP10 inh: blocks human USP10 ubiquitin-rhodamine cleavage; Q14694; purified USP10, Ub-rhodamine fluorescence, 60 min; inhibition, % at 20 µM; actives 1.1% (n = 47,000); AID 1645856
USP28 block: inhibitors of human USP28 deubiquitinase; Q96RU2; purified USP28, Ub-rhodamine cleavage fluorescence, 30 min; inhibition, % at 25 µM; actives 3% (n = 47,000)
Large screens that a line does not name were inactive. Cut-off read from the data, not from the text of the source: active = inhibition above about 30%; inactive = the rest.

CC(CCc1ccccc1)NC(=O)COc1ccc(Cl)c(Cl)c1 (configuration not stated)	USP28 block 31.1
COc1ccc(-c2nn(-c3ccccc3)c3[nH]c(=O)c(CNCc4cccs4)cc23)cc1	USP8 inh 82
COc1ccc(CCNC(=O)c2cc(-c3cccnc3)n[nH]2)cc1OC	none
Cc1ccc(CSC2=NS(=O)(=O)c3ccccc3N2)cc1	USP28 block 57
O=C(NC1CCCCCC1)C1CCN(c2cnc(N3CCOCC3)nc2)CC1	none
CCn1c(COc2ccc(OC)cc2)nnc1SCc1ccccc1Cl	USP30 block 32
COc1ccc(CCNC(=O)CCC2=NS(=O)(=O)c3ccc(C)cc3N2)cc1OC	none (no result: USP17 inh)
CC(C)Cc1nc2sc3c(SCCc4ccccc4)ncnc3c2c2c1COC(C)(C)C2	none
CCCCCCCC/C=C\CCCCCCCc1cc(O)cc(O)c1C(=O)O	none
O=C(Nc1ccccc1-c1nc(-c2ccccn2)no1)c1ccc(Cl)cc1	USP17 inh 35.1
Cc1ccc2[nH]cc(S(=O)(=O)c3ccc(C)c(F)c3)c(=O)c2c1	USP17 inh 60
O=C1Nc2ccccc2S/C1=C/c1ccccc1	none
Cc1c(C)n(CCO)c2ncn3nc(-c4ccc(F)cc4)nc3c12	none
Cc1cccc(CNC(=O)Cn2c(=O)c(C)nc3cc(C)c(C)cc32)c1	USP8 inh 32.5
COc1ccc(NC(=O)N2CCC3(CC2)Nc2ccccc2-n2cccc23)c(OC)c1	none
CCN1C(=O)c2cccnc2Sc2cc(NC(=O)CCc3cccc(OC)c3)ccc21	USP28 block 44
CCOc1ccc(NCc2nc3ccccc3n2Cc2ccccc2)cc1	USP8 inh 41.7
Cc1ccc(-c2cc(C3CCN(C(=O)c4ccoc4)CC3)[nH]n2)cc1	none
Cc1cnc(C(=O)N2CC[C@H]3NC(=O)c4ccccc4OCC/C=C/C[C@H]3C2)cn1	none
CCOC(=O)C1(Cc2cc(-c3ccccc3F)no2)CCNCC1	none
CCCOc1cccc(C(=O)Nc2ccc(-n3cnnn3)cc2)c1	USP30 block 83, USP17 inh 51, USP8 inh 48, USP28 block 47
O=C(Nc1ccc2c(c1)OCCO2)Nc1nnc(CC(=O)N2CCCCC2)s1	USP28 block 56
O=C(NCC(c1ccsc1)N1CCOCC1)c1ccc(Cl)cc1 (configuration not stated)	none
Cc1cc(C#N)c2c(C)ccc(C(C)C)cc1-2	USP28 block 57.9
COc1ccc(NC(=O)CSc2ccc(-c3cccnc3)nn2)cc1OC	none
Cc1cccc(N2C(=O)/C(=C\c3ccc4c(c3)OCO4)c3ccccc3C2=O)c1	USP17 inh 42, USP8 inh 76
CCCc1cc(=O)n2[nH]c(COc3ccccc3)c(-c3ccccc3)c2n1	USP30 block 55, USP17 inh 40, USP10 inh 55, USP28 block 40
O=C1CCCC[C@]2(CN(Cc3ccc(N4CCCC4=O)cc3)C[C@H]2c2ccccn2)N1	none
Cc1ccc(C(=O)NCc2ccc(C(=O)Nc3ccccc3C)o2)cc1	none
CCOc1ccc(S(=O)(=O)N(CC(=O)NCc2ccccc2C)c2ccccc2)cc1	USP17 inh 45
Cc1nc(-c2noc3ccc(C(=O)NC4CCCC4)cc23)co1	USP30 block 33, USP17 inh 32
O=C(Cc1noc2ccccc12)NCC(=O)Nc1ccc(Cl)cc1	USP17 inh 77.0
Cc1cccc(NC(=O)N2CCCC2c2cc(C(C)C)on2)c1 (configuration not stated)	none
Cc1ccc(S(=O)(=O)N2CCN(C(=O)CN3CCc4ccccc43)CC2)c(C)c1	none
CN1C[C@@H]2C[C@H](NC(=O)Nc3ccc(F)cc3)CN2Cc2ccccc21	none
O=C(NC1CCCc2ccccc21)c1cnn(-c2ccccc2)c1-n1cccc1 (configuration not stated)	USP30 block 32
CCOc1ccc(Oc2nc(CN3CCCC3)nc3sc(C)c(C)c23)cc1	none
O=C(Cc1ccccc1[N+](=O)[O-])Nc1cnn(Cc2ccc(F)cc2)c1	USP30 block 32
COc1cnc(-c2ccccn2)nc1Sc1ccccc1Cl	USP30 block 87, USP17 inh 39
COc1ccccc1CCNC(=O)C(=O)c1c(C)n(C)c2ccccc12	none
COC1C(OC(N)=O)C(O)C(Oc2ccc3c(O)c(NC(=O)c4ccc(O)c(CC=C(C)C)c4)c(=O)oc3c2C)OC1(C)C (configuration not stated)	none
O=C(Cc1ccccn1)N1C[C@H](OCC2CCOCC2)[C@H]2COC[C@H]21	none
CC(C)Cc1nc2sc3c(SCc4ccc(Br)cc4)ncnc3c2c2c1COC(C)(C)C2	none
Cc1cc(=O)[nH]c(C2CN(C(=O)c3cnc4ccccc4c3)CCO2)n1 (configuration not stated)	none
CSc1ncc(C(=O)NC(C)c2ccccc2)c(-c2ccccc2)n1 (configuration not stated)	USP17 inh 60
CCOC(=O)c1cnc2c(cnn2C)c1NCc1ccc(OC)cc1	none
Cc1cccc(NC(=O)c2cccn2Cc2noc(C3CC3)n2)c1C	none
O=C(Nc1cc(F)c2nc(N3CCCC3)ccc2c1)c1ccco1	USP17 inh 56, USP8 inh 70
O=C(NCc1ccc(-c2nc3cnccc3o2)cc1)c1ccccc1F	USP17 inh 68
COc1ccc(Cl)cc1-c1nc(-c2ccc(=O)[nH]c2)no1	none
O=C1CCC(=O)NCCCCCN(O)C(=O)CCC(=O)NCCCCCN(O)C(=O)CCC(=O)NCCCCCN1	USP30 block 44
COCC(=O)Nc1cc(F)c2nc(N3CCOCC3)ccc2c1	USP17 inh 63, USP8 inh 89
Cn1nnnc1SCC(=O)N1CCC2(CC1)C(=O)N(Cc1ccccc1)c1ccccc12	none
O=C(CSc1nnc(-c2cccnc2)o1)Nc1cccc(Cl)c1	USP17 inh 33
Cc1nnc2c(SCc3cccc(F)c3)nc3ccccc3n12	none
COc1ccc(CCNC(=O)CSc2nnc(NC(=O)c3ccccc3OC)s2)cc1OC	USP30 block 32
O=c1[nH]/c(=C\c2ccccc2)c(=O)[nH]/c1=C\c1ccccc1	none
COc1ccccc1C(=O)Nc1ncc2c(n1)CC(c1ccc(F)cc1)CC2=O (configuration not stated)	none
O=C(NCc1cc(=O)n2c(n1)CNCCC2)C1CCC1	none

High-throughput results (PubChem BioAssay)
